Source: publication PMC12431657, “Discovery and mechanistic insights of dibenzoylmethane as a broad spectrum inhibitor of coronavirus” (PLOS Pathogens, 2025)
The campaign covered roughly 3,300 compounds. About 95 (3%) showed an effect of 50% or more. The entries come from a sample that favours strong results as a whole.

Each compound was assayed on HCoV-229E. Conditions: 24 h post infection, 1 h compound pre-incubation; 10 µM; inhibitor.
Parameters: species or system Huh-7; HTS, protection from HCoV-229E induced cell death, luminescent cell viability (CellCounting-Lite 2.0), inhibition rate

**Q.** How did the “229E Inhibition rate” value turn out when COc1cc(OC)c(CCC(=O)c2ccc(O)cc2)c(OC)c1 [Loureirin B] was run?
**A.** Its value is 16%.

**Q.** Which “229E Inhibition rate” value does the source give for Oc1cc2cc[nH]c2cc1O [5,6-Dihydroxyindole] here?
**A.** The value was 1.6%.

**Q.** With CC(=O)O[C@@H]1C[C@H](O)[C@@]23CO[C@@H](O)[C@]1(C)[C@@H]2C[C@@H](O)[C@]1(C)[C@@H]3C(=O)[C@H](OC(C)=O)[C@@]2(C)[C@H](c3ccoc3)C[C@H]3O[C@]321 [Toosendanin] as the compound, how does the “229E Inhibition rate” value read?
**A.** The value was 23.4%.

**Q.** With C[C@@H](CO[C@@H]1O[C@H](CO)[C@@H](O)[C@H](O)[C@H]1O)[C@@H]1CC[C@@]2(CC[C@]3(C)[C@H](CC[C@@H]4[C@@]5(C)CC[C@H](O[C@@H]6O[C@H](CO)[C@@H](O)[C@H](O)[C@H]6O[C@@H]6O[C@H](CO)[C@@H](O)[C@H](O)[C@H]6O)[C@@](C)(CO[C@@H]6O[C@H](CO)[C@@H](O)[C@H](O)[C@H]6O)[C@@H]5CC[C@]43C)[C@H]2O)CO1 [Hosenkoside K] as the compound, how does the “229E Inhibition rate” value read?
**A.** Its value is 58.2%.

**Q.** How did the “229E Inhibition rate” value turn out when C[C@H](CO[C@@H]1O[C@H](CO)[C@@H](O)[C@H](O)[C@H]1O)[C@H]1CC[C@@]2(CC[C@]3(C)[C@H](CC[C@@H]4[C@@]5(C)CC[C@H](O[C@@H]6O[C@H](CO)[C@@H](O)[C@H](O)[C@H]6O[C@@H]6O[C@H](CO)[C@@H](O)[C@H](O)[C@H]6O)[C@@](C)(CO)[C@@H]5CC[C@]43C)[C@H]2O)CO1 [Hosenkoside B] was run?
**A.** Its value is 10.3%.

**Q.** How did the “229E Inhibition rate” value turn out when C[C@@H](CO[C@@H]1O[C@H](CO)[C@@H](O)[C@H](O)[C@H]1O)[C@@H]1CC[C@@]2(CC[C@]3(C)[C@H](CC[C@@H]4[C@@]5(C)CC[C@H](O[C@@H]6O[C@H](CO)[C@@H](O)[C@H](O)[C@H]6O[C@@H]6OC[C@@H](O)[C@H](O)[C@H]6O)[C@@](C)(CO[C@@H]6O[C@H](CO)[C@@H](O)[C@H](O)[C@H]6O)[C@@H]5CC[C@]43C)[C@H]2O)CO1 [Hosenkoside M] was run?
**A.** Its value is 10.1%.

**Q.** With O=C(O)Cc1ccc(O)c(O)c1 [3,4-Dihydroxybenzeneacetic acid] as the compound, how does the “229E Inhibition rate” value read?
**A.** Its value is 39.5%.

**Q.** For O=C(O)Cc1ccc(O)cc1 [4-Hydroxyphenylacetic acid], which “229E Inhibition rate” value is on record?
**A.** Its value is 52.1%.

**Q.** With O=C(O)C(=O)Cc1ccc(O)cc1 [4-Hydroxyphenylpyruvic acid] as the compound, how does the “229E Inhibition rate” value read?
**A.** Its value is 21.1%.

**Q.** CN(C)CC(=O)O [N-Methylsarcosine] was tested. Which “229E Inhibition rate” value did it give?
**A.** Its value is 11.2%.

**Q.** With COc1cc(/C=C/C(=O)OC(C)C)ccc1O [Isopropyl ferulate] as the compound, how does the “229E Inhibition rate” value read?
**A.** Its value is 36.5%.

**Q.** With C[C@@H]1O[C@@H](Oc2cc(O)c3c(c2)O[C@H](c2ccc(O)c(O)c2)[C@@H](O)C3=O)[C@H](O)[C@H](O)[C@H]1O [Taxifolin 7-O-rhamnoside] as the compound, how does the “229E Inhibition rate” value read?
**A.** The value was 9.6%.

**Q.** How did the “229E Inhibition rate” value turn out when C[C@H](CC[C@@H](O)C(C)(C)O)[C@H]1CC[C@@]2(C)[C@@H]3CC=C4[C@@H](CC[C@H](O)C4(C)C)[C@]3(C)C(=O)C[C@]12C [Bryodulcosigenin] was run?
**A.** The value was 12.5%.

**Q.** With COc1cc2ccc(=O)oc2c(O[C@@H]2O[C@H](CO)[C@@H](O)[C@H](O)[C@H]2O)c1O [Fraxin] as the compound, how does the “229E Inhibition rate” value read?
**A.** The value was 10.9%.
